From PubChem BioAssay (NCI)
About 83,000 compounds went through this panel and 20% of them were active in at least one assay; those are over-represented in the sample as a whole.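 Single-dose data. Exposure time 48 hours. Values below 10 considered active.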 Active and inactive are the calls of the source.

What follows are compounds tested on HCT-116 colon (assay: NCI-60 one-dose screen, 48 h (100 = growth as untreated, 0 = no growth, -100 = all killed)). Conditions: 10 µM unless noted.

Compound | growth
O=CC1(C2(C=O)c3ccccc3-c3ccccc32)c2ccccc2-c2ccccc21 | -60.6% (active)
N#Cc1c(-c2cccs2)cc(-c2cccnc2)[nH]c1=O | 104% (inactive)
CCOC(=O)c1cnc2ccccc2c1Cl | 95.7% (inactive)
Cn1cccc1C(=O)C1C(c2cccc([N+](=O)[O-])c2)C2C3CCCCC3CN2C12C(=O)Nc1ccc(Cl)cc12 (stereo not given) | 14.9% (inactive)
Cc1ccccc1/C=C1\CN(C(=O)OC(C)(C)C)C/C(=C\c2ccccc2C)C1=O | -53.9% (active)
Cc1ccc(-c2cc(-c3ccc(Cl)cc3)nc(NC(=O)c3cccnc3)n2)cc1 | 98.9% (inactive)
O=c1c2cc(-c3ccccc3)sc2nc2sc(-c3ccccc3)nn12 | 102% (inactive)
COc1ccc2nc(NC(=O)CSc3nnc4n3S(=O)(=O)c3ccccc3N4C)sc2c1 | 97.1% (inactive)
Cc1ccc(/C=C2\CN(C(=O)OC(C)(C)C)C/C(=C\c3ccc(C)cc3)C2=O)cc1 | -44.4% (active)
O=C(Nn1c2c(sc1=Nc1ccccc1)C(=O)c1ccccc1C2=O)c1cc2ccc1CCc1ccc(cc1)CC2 | 60.9% (inactive)
O=C1Nc2ccc(I)cc2C1=O | 71.8% (inactive)
Fc1ccc2[nH]cc(-c3nonc3-c3c[nH]c4ccc(Br)cc34)c2c1 | 20.2% (inactive)
O=C(/C=C/c1ccc(Cl)cc1)c1cccc(Nc2nc(Nc3ccccc3)nc(Nc3ccccc3)n2)c1 | 29.5% (inactive)
O=[N+]([O-])c1ccc(S(=O)(=O)N2CCN(C3=NS(=O)(=O)c4ccccc4N3c3ccccc3)CC2)cc1 | 91.2% (inactive)
Oc1ccc(CCn2c(O)c(/C=C3\CN=c4ccccc4=N3)sc2=S)cc1 | 55.8% (inactive)
CCOC(=O)/C=C1\S/C(=N\Nc2cc(=O)[nH]c3ccc(Cl)cc23)N(c2ccccc2)C1=O | 38.9% (inactive)
CCOC(=O)c1cn2ncnc(Oc3ccc(NC(=O)NC4CCCCC4)c(Cl)c3)c2c1C | 81.4% (inactive)
Fc1cc2c(cc1Cl)N(c1ncnc3ccc(-c4cnc5[nH]ncc5c4)cc13)CC2 | 70.3% (inactive)
CC1=C(Nc2ccc(N3CCN(C)CC3)cc2)C(=O)c2cncnc2C1=O | 6.39% (active)
COc1ccc(C(=O)Nc2ncc(Cc3ccc(F)cc3)s2)cc1 | 13.1% (inactive)

Compound | growth
Cc1ccc(CNc2ccc(Cl)cc2NCc2ccc(C)c(O)c2)cc1O | 24.4% (inactive)
COc1cc(NC(C)CCCNC(C)C)c2ncccc2c1OC (stereo not given) | 92% (inactive)
Cc1ccc(NC(=S)NNC(=S)NNc2ccccc2)cc1C | 116% (inactive)
COc1ccc(/C=N/C2=C(C#N)C(c3cccc(Cl)c3)c3c(ccc4ccccc34)O2)cc1 (stereo not given) | 21.8% (inactive)
C#CCOc1ccc2ncnc(Nc3cccc(NC(=O)C=C)c3)c2c1 | 74.4% (inactive)
Cc1nc2c(=O)[nH]c(SCC(=O)Nc3cccc(F)c3)nc2[nH]c1=O | 103% (inactive)
CC1(C)c2[nH]c3ccccc3c2C[C@]2(C)[C@H]3CC=C4[C@@H]5C[C@@](C)(C(N)=O)CC[C@]5(C)CC[C@@]4(C)[C@]3(C)CC[C@@H]12 | 40.9% (inactive)
CCOC(=O)c1cc(-c2ccc([N+](=O)[O-])cc2)n(-c2ccc(C(=O)O)c(O)c2)c1C | 49.4% (inactive)
Nc1c(C(=O)Nc2ccncc2)sc2nc3c(cc12)CCCCCC3 | 65.5% (inactive)
COc1cccc(NC(=O)Cn2cc(CN3CCN(c4ccnc5cc(Cl)ccc45)CC3)nn2)c1 | 97% (inactive)
COC(=O)c1cc(-c2ccc(OC)cc2)[nH]c1N/N=C/c1c(Cl)cccc1Cl | -64.5% (active)
O=C1CC(N2C(=O)/C(=C/C(Cl)=C\c3ccc([N+](=O)[O-])cc3)SC2=S)C(=O)N1c1ccc(Cl)cc1 (stereo not given) | 8.7% (active)
Clc1ccc2c(c1)N(c1ncnc3ccc(-c4cnc5[nH]ncc5c4)cc13)CC2 | 35.8% (inactive)
O=C1Nc2ccc(Br)cc2/C1=N/c1n[nH]c(=S)s1 | 103% (inactive)
O=C1C(Cl)=C(Oc2ccccc2)C(=O)c2ccccc21 | 29.3% (inactive)
Cn1cc(-c2csc(-c3ccc(Cl)cc3)n2)c2cccnc21 | -62% [100 µM] (active)
Brc1ccc2[nH]cc(-c3nonc3-c3c[nH]c4ccccc34)c2c1 | 36.9% (inactive)
COc1ccc(C2=Nc3c/c(=C\c4c(O)[nH]c5ccc(Cl)cc45)ccc3=N2)cc1 | 33.6% (inactive)
CC(C)NC1CCC(Nc2ccnc3cc(Cl)ccc23)CC1 (stereo not given) | 76.6% (inactive)
Cc1cc(=O)[nH]c2c(C#N)cnn12 | 98.5% (inactive)
